# Several values for one entry are separate records, joined by “and”; a condition that tells them apart may be missing. Identical values can stand only once. Inconclusive results are not listed. Where a call stands in place of a potency, no number is given. Some compounds were tested as several samples or in several runs, with calls that do not always agree. Activity calls are given as the source filed them. Unless noted, calls follow the shape of the dose curve; as a rule, active = well fitted curve in the direction sought with a large enough effect in the repeat runs; inconclusive = weak or mixed curves; inactive = no such curve, though single readings can be large; an effect the other way counts as inactive or inconclusive.
# Assays:
# [1] = qHTS assay to identify small molecule antagonists of the glucocorticoid receptor (GR) signaling pathway - cell viability counter screen (AID 720693); details: GR-bla HeLa viability, CellTiter-Glo luminescence, 18 h, with 5 nM dexamethasone present; series mostly up to 58.5 µM; also: nearly all actives have a fitted effect of over 55% in size
# [2] = qHTS assay for identifying genotoxic compounds that show differential cytotoxicity against isogenic chicken DT40 cell lines with known DNA damage response pathways - wild type cell line (AID 743012); details: DT40 wild type chicken cells viability, CellTiter-Glo, 40 h; series mostly up to 68.4 µM; also: nearly all actives have a fitted effect of over 60% in size; also: potency is read from the fitted curve at half-maximal effect
# Procedure, shortened: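 Quantitative HTS on parental DT40 cells: 40 h compound treatment at 37 C/5% CO2, with viability then determined by CellTiter-Glo luminescence. Values serve as the DNA repair-proficient reference for differential cytotoxicity.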
# [3] = qHTS assay for identifying genotoxic compounds that show differential cytotoxicity against isogenic chicken DT40 cell lines with known DNA damage response pathways - Rev3 mutant cell line (AID 743014); details: chicken DT40 Rev3-/- viability, CellTiter-Glo, 40 h; series mostly up to 68.4 µM; also: nearly all actives have a fitted effect of over 55% in size; also: potency is read from the fitted curve at half-maximal effect
# [4] = qHTS assay for identifying genotoxic compounds that show differential cytotoxicity against isogenic chicken DT40 cell lines with known DNA damage response pathways - Rad54/Ku70 mutant cell line (AID 743015); details: DT40 Rad54/Ku70 mutant viability, CellTiter-Glo, 40 h; series mostly up to 66.8 µM; also: nearly all actives have a fitted effect of over 60% in size; also: potency is read from the fitted curve at half-maximal effect
# [5] = qHTS assay to identify small molecule antagonists of the androgen receptor (AR) signaling pathway - cell viability counter screen (AID 743033; also: nearly all actives have a fitted effect of over 45% in size); details: AR-bla HEK293 viability, CellTiter-Glo luminescence, 16 h; series mostly up to 58.5 µM
# [6] = qHTS assay to identify small molecule antagonists of the androgen receptor (AR) signaling pathway using the MDA cell line - cell viability counter screen (AID 743041; also: nearly all actives have a fitted effect of over 45% in size); details: MDA-kb2 viability, CellTiter-Fluor, 16 h, cells co-treated with R1881 androgen agonist; series mostly up to 70.3 µM
# Procedure, shortened: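 MDA-kb2 AR-luc cells (MMTV-luciferase, AR/GR responsive) treated with compounds plus R1881 agonist for 16 h at 37C. CellTiter-Fluor added at 15.5 h; fluorescence read after 30 min in the same wells.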
# [7] = target: Androgen receptor (Homo sapiens) (UniProt P10275); test: qHTS assay to identify small molecule antagonists of the androgen receptor (AR) signaling pathway (AID 743035; active = well fitted inhibition curve with a large enough effect in the signal ratio in the repeat runs, not every such curve was filed as active; the % refers to the signal ratio); details: HEK293 AR-UAS-bla, R1881-stimulated, beta-lactamase FRET, 16 h; series mostly up to 58.5 µM
# Chain of Androgen receptor (Homo sapiens) (P10275 whole entry, looked up): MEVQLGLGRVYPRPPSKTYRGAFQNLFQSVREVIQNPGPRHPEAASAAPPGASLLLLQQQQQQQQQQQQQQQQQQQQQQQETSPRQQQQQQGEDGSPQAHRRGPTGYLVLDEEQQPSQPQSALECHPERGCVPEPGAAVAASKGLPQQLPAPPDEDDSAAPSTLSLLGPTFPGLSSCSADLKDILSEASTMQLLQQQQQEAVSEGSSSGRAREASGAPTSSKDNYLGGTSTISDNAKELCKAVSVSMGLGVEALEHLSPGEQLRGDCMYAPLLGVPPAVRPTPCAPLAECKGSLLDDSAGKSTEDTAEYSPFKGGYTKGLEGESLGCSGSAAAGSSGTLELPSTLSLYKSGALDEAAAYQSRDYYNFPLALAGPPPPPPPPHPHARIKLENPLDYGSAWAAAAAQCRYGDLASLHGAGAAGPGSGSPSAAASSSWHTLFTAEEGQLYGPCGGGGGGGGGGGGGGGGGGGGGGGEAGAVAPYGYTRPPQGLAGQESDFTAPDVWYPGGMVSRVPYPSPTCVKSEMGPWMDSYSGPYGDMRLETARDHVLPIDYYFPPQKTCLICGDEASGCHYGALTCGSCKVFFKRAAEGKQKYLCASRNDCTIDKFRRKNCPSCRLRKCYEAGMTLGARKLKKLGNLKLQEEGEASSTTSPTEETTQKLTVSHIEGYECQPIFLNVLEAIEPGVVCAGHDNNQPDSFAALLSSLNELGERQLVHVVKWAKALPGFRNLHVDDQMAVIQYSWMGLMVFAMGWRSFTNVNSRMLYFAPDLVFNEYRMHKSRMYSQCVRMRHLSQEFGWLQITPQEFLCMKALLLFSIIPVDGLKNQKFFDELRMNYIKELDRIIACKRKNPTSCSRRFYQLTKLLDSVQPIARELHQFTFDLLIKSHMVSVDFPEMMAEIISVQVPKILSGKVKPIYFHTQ
# Procedure, shortened: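 Cell line: GeneBLAzer AR-UAS-bla GripTite (HEK293). Stimulus: R1881 added after compound. Exposure: 16 h, 37C, 5% CO2. Readout: LiveBLAzer B/G FRET fluorescence after 2 h at room temperature.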
# [8] = target: Androgen receptor (Homo sapiens) (UniProt P10275); test: qHTS assay to identify small molecule agonists of the androgen receptor (AR) signaling pathway (AID 743036; active = well fitted activation curve with a large enough effect in the signal ratio in the repeat runs, with a control signal flat, not every such curve was filed as active; the % refers to the signal ratio; also: potency is read from the fitted curve at half-maximal effect); details: HEK293 AR-UAS-bla GripTite, beta-lactamase FRET ratio, 16 h; series mostly up to 62.4 µM
# Procedure, shortened: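 Activation was read as beta-lactamase FRET signal from LiveBLAzer B/G substrate, added for 2 h at room temperature. Before that, GeneBLAzer AR-UAS-bla GripTite (HEK293) cells had 16 h compound exposure at 37C.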
# [9] = target: Androgen receptor (Homo sapiens) (UniProt P10275); test: qHTS assay to identify small molecule agonists of the androgen receptor (AR) signaling pathway using the MDA cell line (AID 743040; also: potency is read from the fitted curve at half-maximal effect; nearly all actives have a fitted effect of over 20% in size); details: MDA-kb2 AR-luc cells, MMTV luciferase, 16 h; series mostly up to 70.3 µM
# Procedure, shortened: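 MDA-kb2 breast carcinoma cells carrying MMTV-luciferase (responsive to AR and GR), plated 5 h then treated 16 h with compounds at 37C, 0% CO2. Read-out was ONE-Glo luminescence after 30 min at room temperature.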
# [10] = target: Androgen receptor (Homo sapiens) (UniProt P10275); test: qHTS assay to identify small molecule antagonists of the androgen receptor (AR) signaling pathway using the MDA cell line (AID 743042; also: nearly all actives have a fitted effect of over 55% in size); details: MDA-kb2 AR-luc, MMTV luciferase, R1881 antagonist, 16 h; series mostly up to 70.3 µM
# Procedure, shortened: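 MDA-kb2 breast carcinoma cells carrying MMTV-luciferase (AR/GR responsive) were co-treated with compounds and the agonist R1881 for 16 h at 37C. Inhibition read as ONE-Glo luminescence; CellTiter-Fluor fluorescence measured in parallel for cytotoxicity.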
Structure (SMILES),outcome [1],Potency [2],Potency [3],Potency [4],outcome [5],Potency [6],outcome [7],Potency [8],Potency [9],outcome [10]
CCOCC(=O)O,inactive,inactive,inactive,inactive,inactive,inactive,–,–,–,–
O=C(O)CCCCCCCCC(=O)O,inactive,inactive,inactive,inactive,inactive,inactive,–,–,–,–
C[C@]12CC[C@@H]3c4ccc(O)cc4CC[C@H]3[C@@H]1C[C@@H](O)[C@@H]2O,inactive,–,–,–,inactive,inactive,–,–,–,–
O=C1c2ccccc2CCc2ccccc21,inactive,–,–,–,inactive,inactive,–,–,–,–
O=C(OCC1CCC2OC2C1)C1CCC2OC2C1 (stereo not drawn),inactive,–,10.1 µM (active) and 9.69 µM (active),inactive,inactive,inactive,–,–,–,–
CC(=O)OCc1ccco1,inactive,–,27.3 µM (active),inactive,inactive,inactive,–,–,–,–
CC1(C)OC[C@@H]2O[C@@]3(C(=O)O)OC(C)(C)O[C@H]3[C@@H]2O1,inactive,inactive,inactive,inactive,inactive,inactive,–,–,–,–
C[C@]12CCC(=O)C=C1CC[C@@H]1[C@@H]2[C@@H](O)C[C@@]2(C)[C@H]1CC[C@]2(O)C(=O)CO,inactive,inactive,inactive,inactive,–,inactive,inactive,21.3 nM (active) and 27.8 nM (active),119 nM (active) and 69.3 nM (active),inactive
CC1(C)S[C@@H]2[C@H](NC(=O)COc3ccccc3)C(=O)N2[C@H]1C(=O)O,inactive,inactive,inactive,inactive,inactive,inactive,–,–,–,–
CC(C)OP(=O)(CP(=O)(OC(C)C)OC(C)C)OC(C)C,inactive,–,inactive,inactive,inactive,inactive,–,–,–,–
CCCCCCO,inactive,inactive,inactive,inactive,inactive,inactive,–,–,–,–
Brc1ccc(Br)c(Br)c1,inactive,inactive,inactive,inactive,inactive,inactive,–,–,–,–
CCCCCCCCCCCCCCCC(=O)OC(C)C,inactive,inactive,inactive,inactive,inactive,inactive,–,–,–,–
CCOC(=O)n1ccn(C)c1=S,inactive,inactive,–,–,inactive,inactive,–,–,–,–
CC1(C)NC(=O)NC1=O,inactive,inactive,inactive,inactive,inactive,inactive,–,–,–,–
Cc1ccc(C(C)C)c(O)c1,inactive,inactive and 48.6 µM (active),inactive and 17.2 µM (active),inactive and 61.1 µM (active),inactive,inactive,–,–,–,–

Structure (SMILES),outcome [1],Potency [2],Potency [3],Potency [4],outcome [5],Potency [6],outcome [7],Potency [8],Potency [9],outcome [10]
C=Cc1ccc(C)cc1,inactive,inactive,inactive,inactive,inactive,inactive,–,–,–,–
CCc1ccccc1CC,inactive,inactive,inactive,inactive,inactive,inactive,–,–,–,–
NC(=S)NNC(N)=S,inactive,inactive,inactive,inactive,inactive,inactive,–,–,–,–
O=c1[nH]cnc2[nH]ncc12,inactive,inactive,inactive,inactive,inactive,inactive,–,–,–,–
CN(C)c1ccc(O)c2c1C[C@H]1C[C@H]3[C@H](N(C)C)C(=O)C(C(N)=O)=C(O)[C@@]3(O)C(=O)C1=C2O,inactive,21.1 µM (active) [middle of 4 runs],26.6 µM (active) and 18.8 µM (active) and 13.7 µM (active),23.7 µM (active) [middle of 4 runs],inactive,inactive,–,–,–,–
COCCCN,inactive,inactive,inactive,inactive,inactive,inactive,–,–,–,–
CC(C)OC(=O)COc1ccc(Cl)cc1Cl,inactive,inactive,inactive,inactive,inactive,inactive,–,–,–,–
CN(C)c1ccc(Cc2ccc(N(C)C)cc2)cc1,inactive,27.3 µM (active),48.8 µM (active) and 27.3 µM (active),61.4 µM (active) and 24.3 µM (active),inactive,inactive,–,–,–,–
O=S(=O)(O)c1ccccc1,inactive,inactive,inactive,inactive,inactive,inactive,–,–,–,–
CC(=O)c1ccc(O)cc1,inactive,inactive,inactive,inactive,inactive,inactive,–,–,–,–
C=CC(=O)OCCC(=O)O,inactive,inactive,inactive,inactive,inactive,inactive,–,–,–,–
O=C(O)c1ccc(S(=O)(=O)N(Cl)Cl)cc1,inactive,inactive,43.5 µM (active),inactive and 24.5 µM (active),inactive,inactive,–,–,–,–
C=C(C)CNCC,inactive,inactive,inactive,inactive,inactive,inactive,–,–,–,–
Nc1ccc(Cl)c(N)c1,inactive,inactive,inactive,–,inactive,inactive,–,–,–,–
Clc1ccccn1,inactive,inactive,inactive,inactive,inactive,inactive,–,–,–,–
O=C1CCCC1,inactive,inactive,inactive,inactive,inactive,inactive,–,–,–,–
